The results in this text go back to PubChem BioAssay (NCI).

This is part of a sample that, as a whole, favours compounds with a hit. Of some 83,000 tested, about 20% had one in any assay.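 In brief: 96-well plates, 48 h treatment, single concentration, percent growth endpoint.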 A number with no mark means an inactive call. The source made the active and inactive calls. The calls were made as follows: active = growth percent below 10; inactive = the rest.

Some test systems named below: SR leukemia; RPMI-8226 leukemia; OVCAR-8 ovarian; OVCAR-5 ovarian; OVCAR-4 ovarian; SK-OV-3 ovarian; IGROV1 ovarian; OVCAR-3 ovarian; HS 578T breast; NCI/ADR-RES ovarian; BT-549 breast; MDA-MB-435 melanoma; SW-620 colon; MCF7 breast; HCT-116 colon; KM12 colon; HCC-2998 colon; T-47D breast.
What all share (test): NCI-60 one-dose screen, 48 h (100 = growth as untreated, 0 = no growth, -100 = all killed)
Conditions in all cases: 10 µM unless noted

Consider `CCN(CC)CCn1c2ccc(OC)cc2c2sc3cc(O)ccc3c(=O)c21`, for which the growth is 2.99% (active) in the experiment on SR leukemia; 21.2% with RPMI-8226 leukemia; 30.7% with OVCAR-8 ovarian; 91% in the experiment with OVCAR-5 ovarian; 50.7% in the experiment on OVCAR-4 ovarian; 52.3% in the experiment on SK-OV-3 ovarian. In addition, the growth in the experiment with IGROV1 ovarian is 26.3%; with OVCAR-3 ovarian, 38.3%; in the experiment with HS 578T breast, 60%; in the experiment with NCI/ADR-RES ovarian it was 27.6%; with BT-549 breast, 62.7%; in the experiment on MDA-MB-435 melanoma, 48.8%. Further, the growth is 13.3% in the experiment on SW-620 colon, 9.43% (active) in the experiment with MCF7 breast, 14.2% in the experiment on HCT-116 colon and 24.6% in the experiment with KM12 colon.
In the case of `O=[N+]([O-])c1ccccc1Nc1ccc2ccccc2c1`, the growth is 88.1% in the experiment with SR leukemia; 82.7% in the experiment with RPMI-8226 leukemia; 88.6% with OVCAR-8 ovarian; 113% in the experiment on OVCAR-5 ovarian; 88% with OVCAR-4 ovarian; 84.7% in the experiment with SK-OV-3 ovarian. Further, the growth in the experiment on IGROV1 ovarian was 87%; in the experiment with OVCAR-3 ovarian, 96.3%; in the experiment with HS 578T breast it was 72.5%; with NCI/ADR-RES ovarian it was 105%; with BT-549 breast it was 84.8%; in the experiment on MDA-MB-435 melanoma, 99%. Further, the growth was 74.9% in the experiment on MCF7 breast, 82.9% in the experiment on HCT-116 colon, 105% with HCC-2998 colon and 99.4% in the experiment on KM12 colon.
Turning to `Fc1cccc(CNc2c3ccccc3nc3ccccc23)c1`, the growth with SR leukemia was 19.1%; in the experiment on RPMI-8226 leukemia, 10.1%; in the experiment with OVCAR-8 ovarian it was 36%; with OVCAR-5 ovarian, 43.8%; in the experiment on OVCAR-4 ovarian, 30.5%; with SK-OV-3 ovarian, 51.1%. Moreover, the growth was 25.6% in the experiment with IGROV1 ovarian; 67% with OVCAR-3 ovarian; 63.9% in the experiment on HS 578T breast; 42.7% in the experiment with T-47D breast; 77.1% in the experiment on BT-549 breast; 48.9% in the experiment with MDA-MB-435 melanoma. Also, the growth was 22% in the experiment on SW-620 colon; 7.9% (active) with MCF7 breast; 13.4% in the experiment with HCT-116 colon; 29.9% in the experiment on HCC-2998 colon; 48.6% with KM12 colon.
As to `COc1ccc(C/C(C)=C(\c2ccc(O)cc2)c2ccc(OCCN3CCCCC3)cc2)cc1`, the growth in the experiment with SR leukemia was 22.1%; with RPMI-8226 leukemia, 71.9%; in the experiment with OVCAR-8 ovarian, 90.7%; in the experiment with OVCAR-5 ovarian, 83.2%; in the experiment on OVCAR-4 ovarian, 87.1%; in the experiment with SK-OV-3 ovarian, 105%. Also, the growth is 80.6% with IGROV1 ovarian; 88.9% in the experiment with OVCAR-3 ovarian; 86.8% in the experiment on HS 578T breast; 53.8% in the experiment on T-47D breast; 88.3% in the experiment on BT-549 breast; 82.1% in the experiment with MDA-MB-435 melanoma. The growth in the experiment on SW-620 colon was 91.6%; in the experiment with MCF7 breast it was 35.2%; with HCT-116 colon, 46.5%; with HCC-2998 colon, 80.8%; in the experiment on KM12 colon it was 91.1%.
Turning to `Nc1nc(N(Cc2ccccc2)c2ccccc2)c2cn[nH]c2n1`, the growth in the experiment with SR leukemia is 4.11% (active); with RPMI-8226 leukemia it was 58.5%; with OVCAR-8 ovarian it was 80.3%; in the experiment on OVCAR-5 ovarian, 100%; in the experiment on OVCAR-4 ovarian, 78.6%; with SK-OV-3 ovarian, 95.6%. Further, the growth with IGROV1 ovarian is 80.7%; in the experiment on OVCAR-3 ovarian it was 76.7%; in the experiment with HS 578T breast it was 58.2%; in the experiment with T-47D breast it was 44.4%; with BT-549 breast it was 68.2%; in the experiment with MDA-MB-435 melanoma it was 9.3% (active). Also, the growth with SW-620 colon is 25%; with MCF7 breast, 43.8%; in the experiment with HCT-116 colon, 40.9%; in the experiment with HCC-2998 colon, 71.2%; with KM12 colon it was 35.1%.
For the compound `Nc1nc(N)c2c(n1)NC(c1cccc(Nc3ccnc4cc(C(F)(F)F)ccc34)c1)CC(c1ccc3c(c1)OCO3)=N2` (stereo unspecified), the growth was 1.91% (active) with SR leukemia; 17% in the experiment on RPMI-8226 leukemia; 73.4% in the experiment with OVCAR-8 ovarian; 123% in the experiment on OVCAR-5 ovarian; 85.9% in the experiment on OVCAR-4 ovarian; 76.8% in the experiment with SK-OV-3 ovarian. For the same compound, the growth in the experiment with IGROV1 ovarian is 73%; with OVCAR-3 ovarian, 65.7%; in the experiment with HS 578T breast, 66.9%; with NCI/ADR-RES ovarian it was 84.1%; with BT-549 breast, 112%; in the experiment with MDA-MB-435 melanoma, 9.59% (active). Besides, the growth in the experiment with SW-620 colon is 54.6%; with MCF7 breast, 33.3%; with HCT-116 colon, 39.9%; with HCC-2998 colon, 75.7%; in the experiment with KM12 colon, 38.6%.
In the case of `CN(C)Cc1ccc(NC(=O)c2cncc(C#Cc3cnc(N)c4ncccc34)c2)cc1C(F)(F)F`, the growth with SR leukemia is -4.79% (active); in the experiment with RPMI-8226 leukemia, -40.4% (active); in the experiment on OVCAR-8 ovarian, -32.8% (active); in the experiment with OVCAR-5 ovarian, -84.8% (active); in the experiment with OVCAR-4 ovarian it was -60.1% (active); in the experiment on SK-OV-3 ovarian, 105%. Further, the growth is 70.8% in the experiment on IGROV1 ovarian; 102% in the experiment with OVCAR-3 ovarian; 70.5% with HS 578T breast; 99% with T-47D breast; 102% with BT-549 breast; -75.1% (active) in the experiment on MDA-MB-435 melanoma. In addition, the growth in the experiment on SW-620 colon was -78.7% (active); with MCF7 breast, -72.4% (active); with HCT-116 colon, 47.7%; with HCC-2998 colon, 3.86% (active); with KM12 colon, -40.4% (active).
Regarding `Cn1cc(-c2nonc2-c2c[nH]c3ccccc23)c2cc(Br)ccc21`, the growth was 15.3% with SR leukemia; 40.6% in the experiment with RPMI-8226 leukemia; 45% with OVCAR-8 ovarian; 49% in the experiment on OVCAR-5 ovarian; 49.6% in the experiment on OVCAR-4 ovarian; 49.8% in the experiment with SK-OV-3 ovarian. The growth in the experiment on IGROV1 ovarian was 43%; with OVCAR-3 ovarian, 33.5%; with HS 578T breast it was 59.1%; in the experiment on NCI/ADR-RES ovarian it was 29.3%; in the experiment with BT-549 breast, 47.1%; with MDA-MB-435 melanoma it was 2.49% (active). The growth in the experiment with SW-620 colon is 23.9%; with MCF7 breast it was 19.6%; with HCT-116 colon, 25.6%; with HCC-2998 colon, 43.4%; with KM12 colon, 17.7%.
For `Cc1cc(O)c(=O)cc2c1C[C@H]1CC(C)(C)/C=C/C[C@]3(C)Oc4cc(=O)c(O)cc(C)c4C[C@H]3C[C@H](O)[C@@]1(C)O2`, the growth was 12.4% in the experiment on SR leukemia; 3.46% (active) with RPMI-8226 leukemia; 5.84% (active) in the experiment on OVCAR-8 ovarian; 18.9% in the experiment on OVCAR-5 ovarian; 9.54% (active) in the experiment on OVCAR-4 ovarian; -5.53% (active) in the experiment on SK-OV-3 ovarian. Besides, the growth in the experiment on IGROV1 ovarian was 11.2%; with OVCAR-3 ovarian it was 15.5%; in the experiment with HS 578T breast, 30%; in the experiment with T-47D breast, 2.08% (active); with BT-549 breast it was 1.38% (active); in the experiment with MDA-MB-435 melanoma, 18.1%. Moreover, the growth with SW-620 colon is 13.8%; in the experiment on MCF7 breast it was 2.97% (active); in the experiment with HCT-116 colon it was 8.37% (active); in the experiment on HCC-2998 colon, 32.4%; in the experiment with KM12 colon, 16.1%.
